# ChEMBL document CHEMBL4513216, “Probing the Open Global Health Chemical Diversity Library for Multistage-Active Starting Points for Next-Generation Antimalarials” (ACS Infect Dis, 2020)
# Out of some 69,000 compounds screened, about 8,600 (12%) showed an effect of 50% or more. The entries come from a sample that favours strong results as a whole.
# Tested on: Plasmodium berghei
# Assay: Screen against P. berghei liver stage (PbLuc), transformed with Luciferase, at 10uM
# Assay type: functional, HepG2
# Conditions: tested at 10 uM
row,SMILES,INHIBITION
1,Cc1nnc(N2CCCC3(CN(Cc4ccc(F)cc4)CCO3)C2)o1 (stereo not drawn),57.4%
2,COc1ccccc1C1CC(=O)Nc2nc(N3CCCCC3)sc21 (stereo not drawn),15.1%
3,Cc1nn(C)c(N(C)C)c1CNCc1nnc2n1CCCCC2,-7.94%
4,CCCC(=O)NCC(Cc1cccc(F)c1)N1CCCC1=O (stereo not drawn),8.31%
5,CN(Cc1nnc(-c2cccs2)o1)C(C(N)=O)c1cccc(F)c1 (stereo not drawn),-15.3%
6,O=C(CCCNC(=O)Nc1ccc(F)cc1)Nc1cn[nH]c1,20.7%
7,CCCN1CCC(c2nc3ccc(-c4ccccc4)cn3n2)CC1,54.8%
8,Cc1nc(C2(O)CCCNCC2)sc1CCOc1ccccc1Cl (stereo not drawn),55.6%
9,CN(C)CCN1CCCC12CCN(C(=O)c1ccco1)CC2,-20.8%
10,COc1ccc(CC(=O)N2CCC(Nc3ccc(C)nn3)CC2)cc1,-16%
11,COc1cccc(-c2cnc3n2CCC32CCN(S(C)(=O)=O)CC2)c1,39.3%
12,Cc1cccc(C(=O)N2CCC(C(=O)c3cc(F)ccc3F)CC2)n1,11.6%
13,CN(C)CCNC(=O)C1Cc2nc(-c3ccccc3)sc2N1CC1CC1 (stereo not drawn),24.3%
14,CC(C)Nc1nc2c(s1)C(=O)CN(C(=O)NCCc1ccccc1)C2,-7.79%
15,CCN(CC(=O)Nc1cc(Cl)ccc1C)C(=O)c1ccncc1,-10.8%
16,Cn1ccnc1CN1CCC2(CC1)CN(Cc1ccccc1)C(=O)CO2,33%
17,CC(C)n1[nH]c(=O)c2c1NC(=O)CC2c1cccc(Br)c1 (stereo not drawn),-6.61%
18,Cc1ccc(NCc2cn3c(n2)CN(Cc2ccoc2)CC3)nn1,26.5%
19,O=C(c1ccc(-c2ccccc2)[nH]c1=O)N1CCN(C2CC2)CC1,32.8%
20,FC(F)(F)c1cccc(OC2CCN(Cc3ccccn3)CC2)c1,40.7%
21,CCn1c(C)cc(C(=O)N2C[C@@H](C(=O)O)[C@H](c3ccccc3)C2)c1C,35.8%
22,CC1CN(C(=O)Nc2ccc(Cl)c(C(=O)NC3CC3)c2)CC(C)(C)O1 (stereo not drawn),31.9%
23,Cc1cc(C)n(CC2CCCN2C(=O)Cc2c(C)nn(C)c2C)n1 (stereo not drawn),-43.5%

row,SMILES,INHIBITION
1,CCC(C)Sc1ncc(-c2c(C#N)c(N)nc3c2COCC3)cn1 (stereo not drawn),29.9%
2,Cc1cc(-c2cnc(C)nc2CN(C)C(=O)c2cc(C3CC3)on2)on1,-18.9%
3,CCc1nccn1C1CCCN(C(=O)c2ccn(-c3ccccc3)n2)C1 (stereo not drawn),52.2%
4,CSCc1cc(F)ccc1CNCc1ncc[nH]1,63.3%
5,CC(=O)N1CCCC(Cc2cnc(-n3ccnc3)cn2)C1 (stereo not drawn),-33.4%
6,CCN1Cc2nccn2CC(COCc2csc(C)n2)C1 (stereo not drawn),8.66%
7,CN1CCC2(CCN(CC3CCOCC3)CC2)C1=O,26.5%
8,CC(=O)c1c(C)nn(CC(=O)N2Cc3cnc(C(C)(C)C)nc3C2)c1C,-10.4%
9,Cc1c(C(=O)N2CCC(O)(CN(C)C)C2)c2ccccc2n1C (stereo not drawn),35.2%
10,CC1CCCCN1CCNC(=O)c1ccn(-c2cccc(F)c2)n1 (stereo not drawn),16.8%
11,Cn1cc(NS(=O)(=O)CCOc2ccc(F)cc2)cn1,-15.29%
12,Cc1cccc(CN2CCO[C@@H]3CC(COc4ccccn4)C[C@H]32)n1 (stereo partly drawn),35.5%
13,Cc1occc1C(=O)N1CCO[C@H]2[C@H](OCc3cccnc3)CC[C@@H]21,34.4%
14,CN(CC(=O)Nc1ccccc1C(=O)NC1CC1)Cc1ccccc1Cl,8.08%
15,O=C(N1CCC(Oc2ccncc2)C1)C1(c2ccc(F)cc2)CC1 (stereo not drawn),52%
16,Cc1ccc(-c2nc(CN3C[C@@H](C)NC[C@@H]3C)c(C)o2)s1,50.4%
17,COc1cc(Cl)ccc1CNC(=O)N(C)C(C)CS(C)(=O)=O (stereo not drawn),61%
18,Cc1cncc(C2CCN(C(=O)CCc3ccnn3C)CC2)n1,6.32%
19,O=C(c1ccc2[nH]cnc2c1)N1CCCC1Cn1cccn1 (stereo not drawn),-0.514%
20,COc1ccc(F)cc1C(=O)N(C)[C@@H]1CC[C@@H](O)[C@@H]1O,-42%
21,CC(C)OCCN1CCC(Nc2ncccn2)CC1,55.9%
22,O=C(NCCN1CCOCC1)c1ccn(-c2ccc3ccccn23)n1,47.2%
23,COCC(=O)NCCCn1nc2ccccn2c1=O,19.7%

row,SMILES,INHIBITION
1,CCCC(C)C(=O)N1CCC(n2cccc2C(=O)OC)CC1 (stereo not drawn),12.2%
2,CCc1nnc(N2C[C@@H](NC(C)=O)[C@H](c3ccc(C)o3)C2)s1,44.3%
3,COCCN(C)C(C)c1cccc(S(N)(=O)=O)c1 (stereo not drawn),-29.8%
4,Cc1nc[nH]c1-c1nccn1-c1ccc(C(N)=O)c(N2CCCC2)c1,50.5%
5,O=C(CSc1ccccn1)NCc1ccc2c(c1)CCC(=O)N2,35%
6,O=C1CCC2(CCC(NC3CCOC3)CC2)N1Cc1ccccc1 (stereo not drawn),-17.1%
7,O=C(Cn1nc(C(F)(F)F)c(Cl)c1C1CC1)NN1CCOCC1,-3.11%
8,CC(=O)N1CCCC2(CN(Cc3ccc(F)cc3)CCO2)C1 (stereo not drawn),-0.813%
9,O=C(CN1CCCC(c2ccn[nH]2)C1)Nc1nncs1 (stereo not drawn),56.3%
10,Cc1nc2c(c(NC(C)c3nnn[nH]3)n1)Cc1ccccc1OC2 (stereo not drawn),-45.5%
11,CN(CCO)Cc1cc(Cl)ccc1OCC(O)CN1CCCCCC1 (stereo not drawn),-26.8%
12,c1ccc2c(N3CCOC(Cn4cccn4)C3)ncnc2c1 (stereo not drawn),4.48%
13,CC(C)CCN1CCc2[nH]nc(C(=O)N3CCCC3C)c2C1 (stereo not drawn),2.58%
14,CCS(=O)(=O)NC[C@]12COC[C@H]1CN(Cc1cccnc1)C2,24.9%
15,O=C(O)c1ccn(-c2cccc(NC(=O)c3ccccc3Cl)c2)n1,52.6%
16,Cc1nc(C(=O)N2CCCC2c2cnn(C)c2)ccc1C#N (stereo not drawn),13.3%
17,O=C(CCN1CCc2[nH]nc(C(F)(F)F)c2C1)Nc1ccccc1,61.1%
18,COc1ccc2c(c1)C(C(=O)NCCN1CCOC1=O)CC(=O)N2 (stereo not drawn),34.9%
19,Cc1cc(N2CCC(CO)(CC3CCCCO3)CC2)nc2ccccc12 (stereo not drawn),53%
20,COc1c(C)cnc(CN2CCCC(Cn3nc(C)nc3C)C2)c1C (stereo not drawn),-1.14%
21,O=C(CCCc1ccccc1)N1CCC(Nc2cccnn2)CC1,-6.44%
22,Cc1cc(C)c(CNC(=O)N2CCCC2c2cccc(F)c2)c(=O)[nH]1 (stereo not drawn),27.8%
